# Measured values as given in PubChem BioAssay (EPA / NIEHS).
# Records with an inconclusive call do not appear. Activity calls are given as the source filed them. Rule for the calls, unless noted: active = hit-call score of the fitted dose curve at least 0.9, where 1 is the maximum; inactive = score below 0.9.
# Tests used:
# [1] = target: Myc proto-oncogene protein (Homo sapiens) (UniProt P01106); assay: ATG_Myc_CIS: Attagene CIS-FACTORIAL HepG2 Assay for human Myelocytomatosis (Myc) Proto-Oncogene Transcription Factor (AID 2282990); conditions: HepG2, Attagene cis-reporter transcription factor activity; actives raise or lower the signal
# Method in brief: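 HepG2, transient MRTU transfection (cis promoters, endogenous TFs); 24 h dosing; TriZol RNA → oligo(dT) RT → PCR → 6-FAM primer extension → HpaI cut → CE. Bidirectional fit vs DMSO.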
# [2] = ATG_NF_kB_CIS: Attagene CIS-FACTORIAL HepG2 Assay for human Nuclear Factor Kappa B (NF-kB) (AID 2282991); conditions: HepG2 Attagene cis-factorial NF-kB reporter mRNA; actives raise or lower the signal
# Method in brief: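 Fluorescence of labelled RT-PCR products separated by capillary electrophoresis gives reporter mRNA levels from transfected HepG2 cells exposed 24 h; values are fitted in both directions relative to DMSO.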
# [3] = ATG_NRF2_ARE_CIS: Attagene CIS-FACTORIAL HepG2 Assay for human Nuclear Factor Erythroid 2 Related Factor 2 (NFR2) response to Antioxidant Response Elements (ARE) (AID 2282992); conditions: HepG2 Attagene ARE/NRF2 reporter, transcription factor activity; actives raise or lower the signal
# Method in brief: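 Endogenous transcription factor activity in human liver HepG2 cells is tracked via a cis-element-driven reporter within a multiplexed set. mRNA induction is read by RT-PCR and capillary electrophoresis after 24 h, with DMSO as baseline.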
# [4] = target: Cellular tumor antigen p53 (Homo sapiens) (UniProt P04637); assay: ATG_p53_CIS: Attagene CIS-FACTORIAL HepG2 Assay for human p53 Transcription Factor (AID 2282994); conditions: HepG2 p53 cis-element reporter, Attagene mRNA; actives raise or lower the signal
# Method in brief: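 Steps: transfect HepG2 with multiplexed cis reporter constructs; dose chemicals 24 h; extract RNA, reverse-transcribe, PCR-amplify reporter sequences; FAM-label, HpaI-digest, resolve fragments by CE. Activity fitted both directions relative to DMSO.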
# [5] = BSK_3C_TissueFactor: BioMAP Diversity Plus: 3C Assay for Tissue Factor Biomarker Activity (AID 2282997); conditions: BioMAP 3C HUVEC, tissue factor biomarker readout; actives raise or lower the signal
# Method in brief: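 HUVEC, 3C system, 24 h post-dose; Tissue Factor by ELISA; bidirectional fit vs DMSO baseline.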
# [6] = BSK_3C_uPAR: BioMAP Diversity Plus: 3C Assay for Urokinase-type plasminogen activator receptor (uPAR) Biomarker Activity (AID 2282998); conditions: BioMAP 3C HUVEC, uPAR biomarker ELISA; actives raise or lower the signal
# Method in brief: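 HUVEC primary cells; 24 h post-dose; uPAR by ELISA; gain or loss of signal fitted bidirectionally vs DMSO baseline.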
# [7] = BSK_3C_VCAM1: BioMAP Diversity Plus: 3C Assay for Vascular cell adhesion molecule 1 (VCAM1) Biomarker Activity (AID 2282999); conditions: BioMAP 3C HUVEC, VCAM1 ELISA, cytokine-stimulated; actives raise or lower the signal
# Method in brief: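 Activity fitted in both directions relative to DMSO, with ELISA measurement of the surface marker on primary HUVEC (3C) at 24 h post-treatment; parallel SRB staining (0.1% SRB, TCA-fixed, 560 nm) flagged overt cytotoxicity.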
# [8] = BSK_4H_Eotaxin3: BioMAP Diversity Plus: 4H Assay for Eotaxin 3 Biomarker Activity (AID 2283000); conditions: primary human endothelial cells (HUVEC); actives raise or lower the signal;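 for outcome: CCL26 protein level quantified by ELISA in parallel with SRB cytotoxicity check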
# Method in brief: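 Readout is Eotaxin-3 (CCL26) level by ELISA in primary human umbilical vein endothelial cells harvested 24 h after chemical exposure; activity fitted in both directions against DMSO control.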
# [9] = read-out: Intercellular Adhesion Molecule 1 (ICAM1), ICAM1 (gene 3383); assay: BSK_3C_ICAM1: BioMAP Diversity Plus: 3C Assay for Intercellular Adhesion Molecule 1 (ICAM1) Biomarker Activity (AID 2283003); conditions: primary human endothelial cells (HUVEC); actives raise or lower the signal
# Method in brief: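 ELISA read-out of ICAM-1; HUVEC (primary human), 3C system, 24 h post-dosing; bidirectional fit vs DMSO baseline.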
# [10] = target: human Retinoic Acid Receptor beta (RARb), RARB (gene 5915) (UniProt P10826); assay: ATG_RARb_TRANS: Attagene TRANS-FACTORIAL HepG2 Assay for human Retinoic Acid Receptor beta (AID 2283004; active = hit-call score of the fitted dose curve at least 0.9, where 1 is the maximum)
# Method in brief: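 Readout is reporter mRNA induction: RNA reverse-transcribed, PCR-amplified, FAM-labelled, HpaI-cut and resolved by capillary electrophoresis. Transiently transfected HepG2 cells carrying exogenous NR–Gal4 chimeras were dosed for 24 h; activity fitted upward relative to DMSO.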
# [11] = target: Retinoic acid receptor alpha (Homo sapiens) (UniProt P10276); assay: ATG_RARa_TRANS: Attagene TRANS-FACTORIAL HepG2 Assay for human Retinoic Acid Receptor alpha (RARa) (AID 2283005; active = hit-call score of the fitted dose curve at least 0.9, where 1 is the maximum)
# Method in brief: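 Reporter transcripts, measured by RT-PCR with fluorescent labeling and capillary electrophoresis after 24 h dosing, reflect activity of an exogenous human RARa–GAL4 fusion in transiently transfected HepG2. Fitted for increase relative to DMSO.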
# [12] = BSK_3C_Proliferation: Cell Proliferation Assessment in the BioMAP Diversity Plus: 3C Assay (AID 2283006); conditions: primary human endothelial cells (HUVEC);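 for AC50: potency may reflect either rise or fall in cell number versus DMSO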
# Method in brief: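 HUVEC, sub-confluent; 48 h chemical exposure; 10% TCA fix, 0.1% SRB stain, A560 total protein. Gain or loss of signal fitted both directions vs DMSO control.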
# [13] = target: Peroxisome proliferator-activated receptor gamma (Homo sapiens) (UniProt P37231); assay: ATG_PPARg_TRANS: Attagene TRANS-FACTORIAL HepG2 Assay for human Peroxisome Proliferator-activated Receptor-gamma (PPARg) (AID 2283007; active = hit-call score of the fitted dose curve at least 0.9, where 1 is the maximum)
# Method in brief: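 Twenty-four hours after chemical dosing of transiently transfected HepG2 cells, isolated RNA was converted to cDNA, reporter sequences amplified and 6-FAM-labelled, then HpaI-digested and analysed by capillary electrophoresis. Signal increase against DMSO was fitted.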
# [14] = target: human Retinoic Acid Receptor gamma (RARg), RARG (gene 5916) (UniProt P13631); assay: ATG_RARg_TRANS: Attagene TRANS-FACTORIAL HepG2 Assay for human Retinoic Acid Receptor gamma (RARg) (AID 2283009; active = hit-call score of the fitted dose curve at least 0.9, where 1 is the maximum)
# Method in brief: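 Readout: reporter transcript levels via RT-PCR, 6-FAM primer-extension labelling, HpaI digestion and capillary electrophoresis. Cells: HepG2 carrying transfected RARg-GAL4 chimera plus UAS reporter set. Dosing 24 h; DMSO negative control.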
# [15] = target: human RAR-related Orphan Receptor beta (RORb), RORB (gene 6096) (UniProt Q92753); assay: ATG_RORb_TRANS: Attagene TRANS-FACTORIAL HepG2 Assay for human RAR-related Orphan Receptor beta (RORb) (AID 2283010; active = hit-call score of the fitted dose curve at least 0.9, where 1 is the maximum)
# Method in brief: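 HepG2, transient MRTU transfection (GAL4-UAS reporters, exogenous NR-Gal4 chimeras); 24 h compound exposure; total RNA → RT-PCR → 6-FAM primer extension → HpaI digest → CE fluorescence. Positive direction vs DMSO baseline.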
# [16] = target: human RAR-related Orphan Receptor gamma (RORg), RORC (gene 6097) (UniProt P51449); assay: ATG_RORg_TRANS: Attagene TRANS-FACTORIAL HepG2 Assay for human RAR-related Orphan Receptor gamma (RORg) (AID 2283011; active = hit-call score of the fitted dose curve at least 0.9, where 1 is the maximum)
# Method in brief: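 Transient MRTU transfection of HepG2 (TRANS format, exogenous NR-Gal4 chimera). 24 h dosing. Total RNA → oligo(dT) RT → PCR → 6-FAM labelling → HpaI cut → CE. Gain vs DMSO.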
# [17] = target: Nuclear receptor subfamily 1 group I member 2 (Homo sapiens) (UniProt O75469); assay: ATG_PXR_TRANS: Attagene TRANS-FACTORIAL HepG2 Assay for human Pregnane X Receptor (PXR) (AID 2283008; active = hit-call score of the fitted dose curve at least 0.9, where 1 is the maximum)
# Method in brief: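 HepG2 transfected (FuGene 6) with GAL4-UAS reporter units + PXR-Gal4 chimera; dosed 24 h. Total RNA → oligo(dT) RT → PCR → 6-FAM primer extension → HpaI cut → CE. Gain-of-signal vs DMSO.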
# [18] = target: human Peroxisome Proliferator-activated Receptor alpha (PPARa), PPARA (gene 5465) (UniProt Q07869); assay: ATG_PPARa_TRANS: Attagene TRANS-FACTORIAL HepG2 Assay for human Peroxisome Proliferator-activated Receptor alpha (PPARa) (AID 2283001; active = hit-call score of the fitted dose curve at least 0.9, where 1 is the maximum)
# Method in brief: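 Transfected HepG2 cells treated with test chemical for 24 h. RNA isolated, reverse-transcribed with oligo(dT), PCR-amplified, FAM-labelled and HpaI-digested. Fragments sized by capillary electrophoresis; gain-of-signal fit relative to DMSO.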
# [19] = target: human Peroxisome Proliferator-activated Receptor delta (PPARd), PPARD (gene 5467) (UniProt Q03181); assay: ATG_PPARd_TRANS: Attagene TRANS-FACTORIAL HepG2 Assay for human Peroxisome Proliferator-activated Receptor delta (PPARd) (AID 2283002; active = hit-call score of the fitted dose curve at least 0.9, where 1 is the maximum)
# Method in brief: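 Transient HepG2 transfection (multiple GAL4-UAS RTUs, chimeric receptor-Gal4); 24 h dosing; total RNA → oligo(dT) RT → PCR → 6-FAM primer extension → HpaI cut → CE. Positive direction vs DMSO.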
# [20] = ATG_Oct_MLP_CIS: Attagene CIS-FACTORIAL HepG2 Assay for human Octamer-Binding Transcription Factor (Oct) (AID 2282993); conditions: HepG2 Attagene cis-factorial Oct reporter, mRNA; actives raise or lower the signal
# Method in brief: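 Read-out: reporter mRNA via RT-PCR plus capillary electrophoresis of 6-FAM-labelled fragments. Transiently transfected HepG2, 24 h exposure, endogenous TF activity on cis elements. Gain or loss of signal fitted relative to DMSO.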
# human Retinoic Acid Receptor gamma (RARg), RARG (gene 5916), sequence (P13631 whole entry, looked up, the tested form may be a part): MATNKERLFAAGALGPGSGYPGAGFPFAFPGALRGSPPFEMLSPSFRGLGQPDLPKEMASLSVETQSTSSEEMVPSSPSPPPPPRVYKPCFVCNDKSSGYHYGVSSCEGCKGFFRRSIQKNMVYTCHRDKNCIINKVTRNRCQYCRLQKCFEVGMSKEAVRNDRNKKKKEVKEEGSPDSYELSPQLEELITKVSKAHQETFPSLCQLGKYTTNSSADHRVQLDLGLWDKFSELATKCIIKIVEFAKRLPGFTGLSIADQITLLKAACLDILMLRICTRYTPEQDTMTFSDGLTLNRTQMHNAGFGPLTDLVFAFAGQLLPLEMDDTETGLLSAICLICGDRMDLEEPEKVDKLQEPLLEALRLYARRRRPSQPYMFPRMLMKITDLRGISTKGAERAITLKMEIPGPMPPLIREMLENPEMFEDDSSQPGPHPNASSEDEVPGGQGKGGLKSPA
# Cellular tumor antigen p53 (Homo sapiens), sequence (P04637 whole entry, looked up, the tested form may be a part): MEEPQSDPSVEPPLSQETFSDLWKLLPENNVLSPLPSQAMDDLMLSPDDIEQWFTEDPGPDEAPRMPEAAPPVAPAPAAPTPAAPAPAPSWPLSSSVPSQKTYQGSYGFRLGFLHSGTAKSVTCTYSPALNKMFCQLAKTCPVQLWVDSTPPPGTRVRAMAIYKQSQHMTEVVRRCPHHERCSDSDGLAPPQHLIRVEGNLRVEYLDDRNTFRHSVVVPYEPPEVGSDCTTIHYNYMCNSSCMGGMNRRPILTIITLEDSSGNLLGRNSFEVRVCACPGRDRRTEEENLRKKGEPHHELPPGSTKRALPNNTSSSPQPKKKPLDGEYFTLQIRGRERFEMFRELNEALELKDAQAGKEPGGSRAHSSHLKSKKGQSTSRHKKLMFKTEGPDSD
# Retinoic acid receptor alpha (Homo sapiens), sequence (P10276 whole entry, looked up, the tested form may be a part): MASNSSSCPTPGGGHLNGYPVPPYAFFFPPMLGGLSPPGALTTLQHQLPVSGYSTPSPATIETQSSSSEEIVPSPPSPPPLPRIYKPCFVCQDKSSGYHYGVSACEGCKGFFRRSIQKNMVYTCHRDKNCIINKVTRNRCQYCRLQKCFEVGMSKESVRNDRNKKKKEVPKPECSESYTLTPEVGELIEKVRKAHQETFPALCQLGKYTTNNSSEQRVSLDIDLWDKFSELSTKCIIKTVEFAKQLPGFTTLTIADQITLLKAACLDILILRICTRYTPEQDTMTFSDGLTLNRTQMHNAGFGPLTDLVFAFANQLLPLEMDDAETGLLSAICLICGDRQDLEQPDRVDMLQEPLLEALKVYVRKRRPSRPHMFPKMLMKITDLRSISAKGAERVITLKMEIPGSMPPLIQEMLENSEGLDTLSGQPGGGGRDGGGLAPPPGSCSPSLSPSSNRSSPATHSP
# Myc proto-oncogene protein (Homo sapiens), sequence (P01106 whole entry, looked up): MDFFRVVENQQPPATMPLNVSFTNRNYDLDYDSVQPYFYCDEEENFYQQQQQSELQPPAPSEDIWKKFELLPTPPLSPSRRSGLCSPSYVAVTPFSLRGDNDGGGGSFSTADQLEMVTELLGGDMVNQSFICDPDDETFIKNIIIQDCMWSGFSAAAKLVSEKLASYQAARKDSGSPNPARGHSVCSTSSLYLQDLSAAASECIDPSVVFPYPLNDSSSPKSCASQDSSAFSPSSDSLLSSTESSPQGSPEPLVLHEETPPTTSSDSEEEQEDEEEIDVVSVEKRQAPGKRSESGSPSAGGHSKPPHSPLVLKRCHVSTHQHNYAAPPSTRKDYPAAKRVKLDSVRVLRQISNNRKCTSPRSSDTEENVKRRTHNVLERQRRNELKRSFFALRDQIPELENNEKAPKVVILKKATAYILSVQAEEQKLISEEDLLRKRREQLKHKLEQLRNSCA
# human RAR-related Orphan Receptor beta (RORb), RORB (gene 6096), sequence (Q92753 whole entry, looked up, the tested form may be a part): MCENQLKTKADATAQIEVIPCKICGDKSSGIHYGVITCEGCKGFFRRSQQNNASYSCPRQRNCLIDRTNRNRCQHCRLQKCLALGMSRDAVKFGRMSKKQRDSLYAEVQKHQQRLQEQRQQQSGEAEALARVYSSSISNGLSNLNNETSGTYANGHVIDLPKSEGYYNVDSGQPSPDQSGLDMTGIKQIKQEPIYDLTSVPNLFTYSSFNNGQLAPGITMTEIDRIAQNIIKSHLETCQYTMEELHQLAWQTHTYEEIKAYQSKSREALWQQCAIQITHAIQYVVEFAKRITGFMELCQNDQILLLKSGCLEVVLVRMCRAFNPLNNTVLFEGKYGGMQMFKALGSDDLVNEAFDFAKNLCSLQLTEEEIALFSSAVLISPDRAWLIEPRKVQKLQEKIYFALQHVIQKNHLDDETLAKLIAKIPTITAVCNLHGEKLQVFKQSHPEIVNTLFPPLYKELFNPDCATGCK
# human Peroxisome Proliferator-activated Receptor alpha (PPARa), PPARA (gene 5465), sequence (Q07869 whole entry, looked up, the tested form may be a part): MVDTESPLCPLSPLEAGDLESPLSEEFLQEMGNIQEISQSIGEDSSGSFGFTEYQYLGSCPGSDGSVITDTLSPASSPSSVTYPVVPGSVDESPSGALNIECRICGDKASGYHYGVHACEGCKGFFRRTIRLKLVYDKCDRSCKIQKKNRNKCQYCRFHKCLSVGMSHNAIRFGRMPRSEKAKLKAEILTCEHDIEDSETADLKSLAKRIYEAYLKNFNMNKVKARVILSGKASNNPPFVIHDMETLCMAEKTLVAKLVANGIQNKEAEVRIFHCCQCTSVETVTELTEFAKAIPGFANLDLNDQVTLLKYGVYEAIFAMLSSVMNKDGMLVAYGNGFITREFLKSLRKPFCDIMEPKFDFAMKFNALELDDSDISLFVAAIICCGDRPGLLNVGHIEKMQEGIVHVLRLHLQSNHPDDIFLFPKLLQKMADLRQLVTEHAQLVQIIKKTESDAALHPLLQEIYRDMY
# Peroxisome proliferator-activated receptor gamma (Homo sapiens), sequence (P37231 whole entry, looked up): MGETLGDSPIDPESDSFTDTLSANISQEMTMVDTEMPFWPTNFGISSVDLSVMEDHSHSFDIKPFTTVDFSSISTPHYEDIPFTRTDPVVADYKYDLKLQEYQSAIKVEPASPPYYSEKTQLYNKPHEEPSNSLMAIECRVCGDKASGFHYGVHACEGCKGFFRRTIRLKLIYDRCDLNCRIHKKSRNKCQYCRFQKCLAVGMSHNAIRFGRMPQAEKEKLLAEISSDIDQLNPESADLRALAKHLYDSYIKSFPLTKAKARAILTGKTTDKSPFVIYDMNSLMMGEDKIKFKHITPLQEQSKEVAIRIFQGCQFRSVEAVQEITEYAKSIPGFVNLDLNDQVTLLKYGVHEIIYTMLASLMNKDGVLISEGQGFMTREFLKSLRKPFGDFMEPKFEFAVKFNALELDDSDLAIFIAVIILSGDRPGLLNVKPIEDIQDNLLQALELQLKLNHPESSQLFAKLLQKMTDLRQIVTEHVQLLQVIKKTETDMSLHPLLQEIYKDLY
# human RAR-related Orphan Receptor gamma (RORg), RORC (gene 6097), sequence (P51449 whole entry, looked up, the tested form may be a part): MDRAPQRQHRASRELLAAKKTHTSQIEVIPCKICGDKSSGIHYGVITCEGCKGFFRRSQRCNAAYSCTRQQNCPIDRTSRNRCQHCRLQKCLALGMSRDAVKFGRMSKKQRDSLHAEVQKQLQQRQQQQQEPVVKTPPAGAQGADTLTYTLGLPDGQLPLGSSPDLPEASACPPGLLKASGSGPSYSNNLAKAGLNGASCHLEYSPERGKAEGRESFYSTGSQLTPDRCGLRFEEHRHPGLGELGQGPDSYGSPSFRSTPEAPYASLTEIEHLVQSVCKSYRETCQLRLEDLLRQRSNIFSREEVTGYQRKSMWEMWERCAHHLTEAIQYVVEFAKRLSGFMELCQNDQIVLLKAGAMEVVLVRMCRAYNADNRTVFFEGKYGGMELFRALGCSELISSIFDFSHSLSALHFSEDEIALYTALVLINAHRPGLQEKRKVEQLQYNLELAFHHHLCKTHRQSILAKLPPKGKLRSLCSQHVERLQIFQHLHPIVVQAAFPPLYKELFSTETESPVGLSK
# human Peroxisome Proliferator-activated Receptor delta (PPARd), PPARD (gene 5467), sequence (Q03181 whole entry, looked up, the tested form may be a part): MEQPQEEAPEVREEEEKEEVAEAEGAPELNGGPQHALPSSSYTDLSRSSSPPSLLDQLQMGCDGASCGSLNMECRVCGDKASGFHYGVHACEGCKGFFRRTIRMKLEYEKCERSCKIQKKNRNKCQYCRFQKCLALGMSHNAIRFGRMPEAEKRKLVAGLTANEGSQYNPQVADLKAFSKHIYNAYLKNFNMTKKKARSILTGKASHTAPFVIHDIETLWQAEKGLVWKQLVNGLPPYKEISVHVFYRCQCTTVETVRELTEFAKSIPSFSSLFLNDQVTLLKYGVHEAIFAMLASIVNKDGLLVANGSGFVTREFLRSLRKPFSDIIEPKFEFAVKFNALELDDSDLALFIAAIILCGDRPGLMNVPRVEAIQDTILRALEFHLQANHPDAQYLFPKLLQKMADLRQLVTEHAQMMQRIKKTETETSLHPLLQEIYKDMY
# Nuclear receptor subfamily 1 group I member 2 (Homo sapiens), sequence (O75469 whole entry, looked up, the tested form may be a part): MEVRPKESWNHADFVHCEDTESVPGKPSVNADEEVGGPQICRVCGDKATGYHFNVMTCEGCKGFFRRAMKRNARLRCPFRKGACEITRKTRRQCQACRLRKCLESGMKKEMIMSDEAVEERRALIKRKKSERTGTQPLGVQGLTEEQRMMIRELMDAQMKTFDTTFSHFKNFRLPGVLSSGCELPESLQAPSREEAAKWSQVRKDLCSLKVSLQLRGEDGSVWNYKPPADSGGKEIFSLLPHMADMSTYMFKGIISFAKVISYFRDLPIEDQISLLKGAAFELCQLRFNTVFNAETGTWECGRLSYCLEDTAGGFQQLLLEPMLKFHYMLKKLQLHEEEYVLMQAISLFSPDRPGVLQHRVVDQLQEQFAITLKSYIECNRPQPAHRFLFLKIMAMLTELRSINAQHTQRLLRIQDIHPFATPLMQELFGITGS
smiles,measurement,setting,value
CCC(O)=C1C(=O)CC(C(=O)O)CC1=O (stereo not drawn),outcome,[1],inactive
same,outcome,[2],inactive
same,AC50,[3],35.6 µM (active)
same,outcome,[4],inactive
same,outcome,[5],inactive
same,outcome,[6],inactive
same,outcome,[7],inactive
same,outcome,[8],inactive
same,outcome,[9],inactive
same,outcome,[10],inactive
same,outcome,[11],inactive
same,outcome,[12],inactive
same,AC50,[13],22.3 µM (active)
same,outcome,[14],inactive
same,outcome,[15],inactive
same,outcome,[16],inactive
CCOC(=O)C(C)Oc1ccc(Oc2nc3ccc(Cl)cc3o2)cc1 (stereo not drawn),outcome,[1],inactive
same,outcome,[2],inactive
same,outcome,[3],inactive
same,outcome,[4],inactive
same,outcome,[5],inactive
same,AC50,[6],13 µM (active)
same,outcome,[7],inactive
same,outcome,[8],inactive
same,outcome,[9],inactive
same,outcome,[10],inactive
same,outcome,[12],inactive
same,outcome,[13],inactive
same,outcome,[17],inactive
COc1c(Cl)ccc(Cl)c1C(=O)O,outcome,[1],inactive
same,outcome,[3],inactive
same,outcome,[5],inactive
same,outcome,[6],inactive
same,outcome,[7],inactive
same,outcome,[8],inactive
same,outcome,[18],inactive
same,outcome,[19],inactive
same,outcome,[9],inactive
same,outcome,[10],inactive
same,outcome,[11],inactive
same,outcome,[12],inactive
same,outcome,[13],inactive
same,outcome,[17],inactive
same,outcome,[14],inactive
CCCCCCC(C)OC(=O)COc1nc(F)c(Cl)c(N)c1Cl (stereo not drawn),outcome,[1],inactive
same,outcome,[2],inactive
same,outcome,[3],inactive
same,outcome,[4],inactive
same,AC50,[5],34.4 µM (active)
same,AC50,[6],37.8 µM (active)
same,AC50,[7],18.3 µM (active)
same,AC50,[8],34.2 µM (active)
same,outcome,[19],inactive
same,AC50,[9],34.9 µM (active)
same,AC50,[12],13.6 µM (active)
same,outcome,[17],inactive
same,outcome,[15],inactive
O=C(O)c1ccccc1,outcome,[1],inactive
same,outcome,[3],inactive
same,outcome,[4],inactive
same,outcome,[5],inactive
same,outcome,[6],inactive
same,outcome,[7],inactive
same,outcome,[8],inactive
same,outcome,[18],inactive
same,outcome,[9],inactive
same,outcome,[12],inactive
same,outcome,[13],inactive
same,outcome,[15],inactive
same,outcome,[16],inactive
CCCCC(CC)COC(=O)c1ccccc1C(=O)O (stereo not drawn),outcome,[1],inactive
same,AC50,[3],21.9 µM (active)
same,outcome,[4],inactive
same,outcome,[5],inactive
same,outcome,[6],inactive
same,outcome,[7],inactive
same,outcome,[8],inactive
same,outcome,[18],inactive
same,outcome,[19],inactive
same,outcome,[9],inactive
same,outcome,[12],inactive
same,outcome,[17],inactive
same,outcome,[16],inactive
Oc1ccc(C(c2ccc(O)cc2)C(Cl)(Cl)Cl)cc1,outcome,[1],inactive
same,outcome,[3],inactive
same,outcome,[20],inactive
same,outcome,[4],inactive
same,AC50,[5],36.4 µM (active)
same,AC50,[6],31.5 µM (active)
same,AC50,[7],30.3 µM (active)
same,AC50,[8],31.4 µM (active)
same,outcome,[18],inactive
same,AC50,[9],27.6 µM (active)
same,AC50,[12],19.8 µM (active)
same,outcome,[13],inactive
same,outcome,[17],inactive
same,outcome,[15],inactive
same,outcome,[16],inactive
CCOC(=O)[C@H](C)Oc1ccc(Oc2nc3ccc(Cl)cc3o2)cc1,outcome,[1],inactive
same,outcome,[2],inactive
same,AC50,[3],50 µM (active)
same,outcome,[4],inactive
same,outcome,[5],inactive
same,outcome,[6],inactive
same,outcome,[7],inactive
same,outcome,[8],inactive
same,outcome,[9],inactive
same,outcome,[11],inactive
same,outcome,[12],inactive
same,outcome,[13],inactive
same,outcome,[17],inactive
same,outcome,[14],inactive
same,outcome,[15],inactive
